These results are taken from PubChem BioAssay.

Each structure is given as a SMILES string.

For this assay, the system named is Fibrinogen (Alexa647-labelled). The assay is described as follows: Alexa647-fibrinogen binding to printed small molecules – biochemical, small-molecule microarray, 635/667 nm fluorescence, artefact control for SMM control-protein annotation, profiling panel (AID 1131).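 Note: z-score merges 667 nm fluorescence with per-spot signal-to-noise over triplicate slides.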 The note with it: fibrinogen-A647 binding fluorescence, higher = more signal.
Take `COc1ccc([C@H]2OC[C@@H]3C[C@@H](Cc4ccccc4)C(=O)N32)cc1`: the composite z-score is -0.0072. As for `COCCCNC(=O)[C@@H]1c2ccccc2C(=O)N(Cc2ccccc2Cl)[C@H]1c1ccc(CO)cc1`, the composite z-score is 0.381.

Consider `O=C1C2C=CC(C(O)c3cccc4ccccc34)N(Nc3ccccc3F)C2C(=O)N1c1ccccc1` (stereo not given), for which the composite z-score is 1. For the compound `COC(=O)[C@@]1(CCS(=O)(=O)c2ccccc2)N=C(c2ccc(OCCCO)cc2)O[C@H]1c1ccccc1CN=[N+]=[N-]`, the composite z-score amounted to 0.755. The same measure for `C=C[C@H](OC)[C@@H](OC(=O)Nc1ccc(OC)cc1)c1ccc(O)c(F)c1`: -1.5; for `C=CCC(OC(C)=O)[C@@H]1[C@@H](N(Cc2ccc(-c3ccccc3)cc2)C(=O)c2cccc3ccccc23)c2cc(OCCCO)ccc2N1C(=O)c1ccc(-c2ccccc2)cc1` (stereo not given in full): 0.56.

As to `C=CCOC(=O)[C@H]1[C@@H]2C(=O)O[C@@H](c3ccccc3)[C@@H](c3ccccc3)N2[C@@H](c2ccc(OCCOC(=O)[C@H]3C[C@H]4C(=O)N[C@@H](CCCC[N+](C)(C)C)C(=O)N4[C@H]3c3ccc(O)cc3)cc2)[C@]12C(=O)Nc1ccc(I)cc12`, the composite z-score was -0.154. The same measure for `COC(=O)[C@@]1(Cc2ccc(OC)cc2)[C@@H]2C(=CC(=O)[C@H]2CC(=O)C(=O)N2CCCC2)CN1C(=O)c1ccccc1`: 0.802; for `C[C@H]1NC(=O)[C@@]23C(=O)N[C@@H](Cc4ccccc4)C2[C@H](C)[C@@]2(C)O[C@H]2C3/C=C/C/C=C\CNC(=O)[C@@H]2CCCN2C1=O` (stereo not given in full): 0.859; for `O=C(OCc1ccccc1)C1=CCC2c3[nH]c4ccccc4c3C(=O)C1N2S(=O)(=O)c1ccccc1[N+](=O)[O-]` (stereo not given): 0.906.
